Results reported in the supplement of paper PMC12669032.

Key:
Test in all cases: growth AUC relative to DMSO control (median of replicates) (fraction); higher = more growth (less inhibition), active = hit call of the paper
Details in all cases: 20 µM; 24 h;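 active = AUC reduced over 20% with Padj below 0.05 in at least 2 of 3 replicates; inactive = otherwise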
Akkermansia muciniphila = system: Akkermansia muciniphila
Method in brief: (§1)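 Starting at OD600 0.05, gut bacterial monocultures in mGAM were grown anaerobically at 37 °C with 20 µM compound (1% DMSO) under pierced gas-permeable seals. OD600 was read every hour for 24 h, and the lowest OD of each curve was set to 0. Area under the growth curve was normalised to the plate median of solvent-only wells, or to row and column medians on the industrial chemical plate, and the median of three biological replicates grown on separate days is given.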

Bacteroides caccae = system: Bacteroides caccae
Method in brief: as §1

Bacteroides clarus = system: Bacteroides clarus
Method in brief: as §1

Bacteroides dorei = system: Bacteroides dorei
Method in brief: as §1

Bacteroides stercoris = system: Bacteroides stercoris
Method in brief: as §1

[1] = system: Bacteroides thetaiotaomicron
Method in brief: as §1

Bacteroides uniformis = system: Bacteroides uniformis
Method in brief: as §1

[2] = system: Bifidobacterium longum subsp. longum
Method in brief: as §1

Clostridium difficile = system: Clostridium difficile
Method in brief: as §1

Collinsella aerofaciens = system: Collinsella aerofaciens
Method in brief: as §1

Coprococcus comes = system: Coprococcus comes
Method in brief: as §1

Escherichia coli ED1a = system: Escherichia coli ED1a
Method in brief: as §1

Escherichia coli IAI1 = system: Escherichia coli IAI1
Method in brief: as §1

Eubacterium rectale = system: Eubacterium rectale
Method in brief: as §1

[3] = system: Fusobacterium nucleatum subsp. animalis
Method in brief: as §1

Lactobacillus gasseri = system: Lactobacillus gasseri
Method in brief: as §1

Lactobacillus paracasei = system: Lactobacillus paracasei
Method in brief: as §1

Odoribacter splanchnicus = system: Odoribacter splanchnicus
Method in brief: as §1

[4] = system: Parabacteroides distasonis
Method in brief: as §1

Parabacteroides merdae = system: Parabacteroides merdae
Method in brief: as §1

Measured: growth AUC

Clc1ccc(C(c2ccc(Cl)cc2)C(Cl)(Cl)Cl)cc1
inactive: Akkermansia muciniphila 1.1 | Bacteroides caccae 0.934 | Bacteroides dorei 0.955 | [1] 0.866 | [2] 0.886 | Clostridium difficile 0.943 | Collinsella aerofaciens 0.869 | Coprococcus comes 0.964 | Escherichia coli ED1a 0.963 | Escherichia coli IAI1 0.979 | Eubacterium rectale 0.878 | [3] 0.916 | Lactobacillus gasseri 0.487 | Lactobacillus paracasei 0.908 | Odoribacter splanchnicus 0.709
active: Bacteroides clarus 0.763 | Bacteroides stercoris 0.127 | Bacteroides uniformis 0.798 | [4] 0.258 | Parabacteroides merdae 0.69

CNC(=O)O/N=C(\C)SC
inactive: Akkermansia muciniphila 0.938 | Bacteroides caccae 0.99 | Bacteroides clarus 0.981 | Bacteroides dorei 1.03 | Bacteroides stercoris 1.06 | [1] 0.988 | Bacteroides uniformis 0.988 | [2] 0.91 | Clostridium difficile 0.999 | Collinsella aerofaciens 1.03 | Coprococcus comes 0.981 | Escherichia coli ED1a 0.979 | Escherichia coli IAI1 1.01 | Eubacterium rectale 1.01 | [3] 0.985 | Lactobacillus gasseri 1.02 | Lactobacillus paracasei 0.967 | Odoribacter splanchnicus 0.992 | [4] 0.986 | Parabacteroides merdae 1

O=c1oc2ccccc2c(O)c1C1CC(c2ccc(OCc3ccc(C(F)(F)F)cc3)cc2)Cc2ccccc21 (mixture of isomers)
active: Bacteroides clarus 0.548 | Bacteroides stercoris 0.176 | [2] 0.525 | Clostridium difficile 0.0158 | Collinsella aerofaciens 0.788 | Eubacterium rectale 0.431 | Lactobacillus gasseri 0.484 | Lactobacillus paracasei 0.631 | [4] 0.031 | Parabacteroides merdae 0.251
inactive: Akkermansia muciniphila 0.908 | Bacteroides caccae 0.919 | Bacteroides dorei 1.02 | [1] 0.97 | Bacteroides uniformis 0.989 | Coprococcus comes 0.858 | Escherichia coli ED1a 1.03 | Escherichia coli IAI1 1.04 | [3] 1.02 | Odoribacter splanchnicus 0.989

CCOP(=S)(OCC)SCCS(=O)CC (stereo not given)
inactive: Akkermansia muciniphila 1.04 | Bacteroides caccae 1.02 | Bacteroides clarus 0.979 | Bacteroides dorei 0.985 | Bacteroides stercoris 1.02 | [1] 1.02 | Bacteroides uniformis 1.05 | [2] 1 | Clostridium difficile 0.967 | Collinsella aerofaciens 1 | Coprococcus comes 0.971 | Escherichia coli ED1a 0.985 | Escherichia coli IAI1 0.98 | Eubacterium rectale 1.11 | [3] 1.02 | Lactobacillus gasseri 0.941 | Lactobacillus paracasei 0.948 | Odoribacter splanchnicus 1.06 | [4] 1.01 | Parabacteroides merdae 1

O=C1C2CC=CCC2C(=O)N1SC(Cl)(Cl)Cl (stereo not given)
inactive: Akkermansia muciniphila 0.981 | Bacteroides caccae 1.03 | Bacteroides clarus 1.01 | Bacteroides dorei 1.03 | Bacteroides stercoris 1.08 | [1] 1.01 | Bacteroides uniformis 1.02 | [2] 0.981 | Clostridium difficile 1.04 | Collinsella aerofaciens 1.02 | Coprococcus comes 1.03 | Escherichia coli ED1a 1.02 | Escherichia coli IAI1 1.02 | Eubacterium rectale 1.1 | [3] 1.1 | Lactobacillus gasseri 1.06 | Lactobacillus paracasei 1.01 | Odoribacter splanchnicus 0.999 | [4] 1.07 | Parabacteroides merdae 1.02

CNC(=O)Oc1ccccc1C(C)C
inactive: Akkermansia muciniphila 1.08 | Bacteroides caccae 1.01 | Bacteroides clarus 1.04 | Bacteroides dorei 1.03 | Bacteroides stercoris 1.23 | [1] 1.01 | Bacteroides uniformis 1.01 | [2] 0.965 | Clostridium difficile 1.02 | Collinsella aerofaciens 0.986 | Coprococcus comes 1.04 | Escherichia coli ED1a 1.01 | Escherichia coli IAI1 1.02 | Eubacterium rectale 1.07 | [3] 1.07 | Lactobacillus gasseri 1.04 | Lactobacillus paracasei 0.861 | Odoribacter splanchnicus 1.03 | [4] 0.998 | Parabacteroides merdae 1.03

COc1cc(Cl)c(OC)cc1Cl
inactive: Akkermansia muciniphila 1.03 | Bacteroides caccae 1.04 | Bacteroides clarus 1 | Bacteroides dorei 1.04 | Bacteroides stercoris 1.01 | [1] 1.04 | Bacteroides uniformis 1 | [2] 0.995 | Clostridium difficile 1.05 | Collinsella aerofaciens 1.11 | Coprococcus comes 1.04 | Escherichia coli ED1a 1.03 | Escherichia coli IAI1 1.01 | Eubacterium rectale 0.986 | [3] 0.951 | Lactobacillus gasseri 0.94 | Lactobacillus paracasei 0.94 | Odoribacter splanchnicus 1 | [4] 1.02 | Parabacteroides merdae 1.05

COP(=S)(OC)Oc1ccc(SC)c(C)c1
inactive: Akkermansia muciniphila 0.903 | Bacteroides caccae 0.943 | Bacteroides clarus 0.952 | Bacteroides dorei 1 | Bacteroides stercoris 0.995 | [1] 1.03 | Bacteroides uniformis 0.977 | [2] 0.963 | Clostridium difficile 1.03 | Collinsella aerofaciens 0.977 | Coprococcus comes 1.02 | Escherichia coli ED1a 0.997 | Escherichia coli IAI1 0.987 | Eubacterium rectale 0.878 | [3] 1.08 | Lactobacillus gasseri 1.01 | Lactobacillus paracasei 1.02 | Odoribacter splanchnicus 1 | [4] 0.915 | Parabacteroides merdae 0.953

CC(Oc1ccc(Oc2ncc(C(F)(F)F)cc2Cl)cc1)C(=O)O (stereo not given)
inactive: Akkermansia muciniphila 1.02 | Bacteroides caccae 0.974 | Bacteroides clarus 0.957 | Bacteroides dorei 0.954 | Bacteroides stercoris 0.979 | [1] 0.975 | Bacteroides uniformis 0.943 | [2] 0.93 | Clostridium difficile 1.01 | Collinsella aerofaciens 0.967 | Coprococcus comes 0.99 | Escherichia coli ED1a 1.02 | Escherichia coli IAI1 0.987 | Eubacterium rectale 0.977 | [3] 1.01 | Lactobacillus gasseri 0.922 | Lactobacillus paracasei 0.876 | Odoribacter splanchnicus 1.04 | [4] 0.978 | Parabacteroides merdae 0.976

CN(C)c1nc(=O)n(C2CCCCC2)c(=O)n1C
inactive: Akkermansia muciniphila 0.966 | Bacteroides caccae 1.03 | Bacteroides clarus 0.985 | Bacteroides dorei 1 | Bacteroides stercoris 1.07 | [1] 1.05 | Bacteroides uniformis 1.01 | [2] 1.01 | Clostridium difficile 1.02 | Collinsella aerofaciens 1.01 | Coprococcus comes 1.03 | Escherichia coli ED1a 0.994 | Escherichia coli IAI1 0.984 | Eubacterium rectale 0.978 | [3] 1.11 | Lactobacillus gasseri 1.01 | Lactobacillus paracasei 0.943 | Odoribacter splanchnicus 1.02 | [4] 1.03 | Parabacteroides merdae 1.01

COC[C@H](C)N(C(=O)CCl)c1c(C)csc1C
inactive: Akkermansia muciniphila 1.08 | Bacteroides caccae 1 | Bacteroides clarus 0.983 | Bacteroides dorei 0.951 | Bacteroides stercoris 0.95 | [1] 1 | Bacteroides uniformis 0.981 | [2] 1.04 | Clostridium difficile 0.976 | Collinsella aerofaciens 1 | Coprococcus comes 1 | Escherichia coli ED1a 0.985 | Escherichia coli IAI1 0.981 | Eubacterium rectale 1.17 | [3] 0.988 | Lactobacillus gasseri 0.922 | Lactobacillus paracasei 0.95 | Odoribacter splanchnicus 0.976 | [4] 0.963 | Parabacteroides merdae 0.956

CC(=O)O.CCCCCCCCCCCCN=C(N)N
inactive: Akkermansia muciniphila 1.28 | Bacteroides caccae 1.02 | Bacteroides clarus 0.988 | Bacteroides dorei 0.985 | Bacteroides stercoris 1.17 | [1] 1.01 | Bacteroides uniformis 0.986 | [2] 0.917 | Clostridium difficile 1 | Collinsella aerofaciens 0.972 | Coprococcus comes 1.02 | Escherichia coli ED1a 1.02 | Escherichia coli IAI1 1.02 | Eubacterium rectale 1.04 | [3] 1.04 | Lactobacillus gasseri 0.794 | Lactobacillus paracasei 1.02 | Odoribacter splanchnicus 1.02 | [4] 0.933 | Parabacteroides merdae 0.996

COP(=S)(OC)Oc1cc(Cl)c(I)cc1Cl
inactive: Akkermansia muciniphila 1.09 | Bacteroides caccae 0.999 | Bacteroides clarus 0.959 | Bacteroides dorei 0.985 | Bacteroides stercoris 1.04 | [1] 0.964 | Bacteroides uniformis 0.954 | [2] 0.918 | Clostridium difficile 0.937 | Collinsella aerofaciens 0.941 | Coprococcus comes 1.01 | Escherichia coli ED1a 1.02 | Escherichia coli IAI1 0.985 | Eubacterium rectale 1.01 | [3] 1.08 | Lactobacillus gasseri 0.872 | Lactobacillus paracasei 1 | Odoribacter splanchnicus 0.962 | Parabacteroides merdae 0.964
active: [4] 0.707

C#CCN1C(=O)COc2cc(F)c(N3C(=O)C4=C(CCCC4)C3=O)cc21
inactive: Akkermansia muciniphila 1.23 | Bacteroides caccae 1.01 | Bacteroides clarus 0.994 | Bacteroides dorei 0.931 | Bacteroides stercoris 1 | [1] 1 | Bacteroides uniformis 0.959 | [2] 1.02 | Clostridium difficile 0.929 | Collinsella aerofaciens 0.944 | Coprococcus comes 1.01 | Escherichia coli ED1a 0.98 | Escherichia coli IAI1 0.984 | Eubacterium rectale 1.09 | [3] 0.944 | Lactobacillus gasseri 0.883 | Lactobacillus paracasei 0.934 | Odoribacter splanchnicus 0.948 | [4] 0.855 | Parabacteroides merdae 0.958

CNC(=O)Oc1cccc2c1OC(C)(C)O2
inactive: Akkermansia muciniphila 0.915 | Bacteroides caccae 1.07 | Bacteroides clarus 1.01 | Bacteroides dorei 0.982 | Bacteroides stercoris 1.02 | [1] 1.04 | Bacteroides uniformis 0.997 | [2] 1.06 | Clostridium difficile 1.06 | Collinsella aerofaciens 1 | Coprococcus comes 1.02 | Escherichia coli ED1a 1 | Escherichia coli IAI1 0.993 | Eubacterium rectale 0.967 | [3] 1.01 | Lactobacillus gasseri 1.11 | Lactobacillus paracasei 0.984 | Odoribacter splanchnicus 1.02 | [4] 1.02 | Parabacteroides merdae 1.02

CCOP(=S)(OCC)SCCSCC
inactive: Akkermansia muciniphila 0.992 | Bacteroides caccae 1.03 | Bacteroides clarus 1.01 | Bacteroides dorei 0.973 | Bacteroides stercoris 1.06 | [1] 1.01 | Bacteroides uniformis 0.973 | [2] 1.02 | Clostridium difficile 0.977 | Collinsella aerofaciens 0.972 | Coprococcus comes 1.03 | Escherichia coli ED1a 1.01 | Escherichia coli IAI1 1 | Eubacterium rectale 0.971 | [3] 1.09 | Lactobacillus gasseri 1.02 | Lactobacillus paracasei 1.1 | Odoribacter splanchnicus 1.02 | [4] 0.991 | Parabacteroides merdae 1.01
